Sampled rows, rich in hits. Any-hit rate of the full collection: about 1.4%.
AmpC inh no detg: blocks E. coli AmpC beta-lactamase in detergent-free assay; P00811; AmpC nitrocefin hydrolysis, absorbance 480 nm, 0.0001% Triton; Potency, µM (top dose mostly 57.1 µM), hits mostly inhibitors; actives 0.52% (n = 330,000); AID 485341; also: nearly all actives have a fitted effect of over 20% in size
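AmpC (5.3 nM in the dispensed reagent) in 20 mM phosphate pH 7.0 with 0.01% (detergent screen) or 0.0001% Triton X-100 was preincubated with compounds for 15 min at room temperature. Nitrocefin was then added from an 800 uM solution, and hydrolysis was followed at 480 nm.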
AmpC inh detg: AmpC beta-lactamase inhibition with detergent present. P00811. AmpC hydrolysis of nitrocefin, absorbance 480 nm, 0.01% Triton. Potency, µM (titrated, usually from 114 µM), actives largely listed as inhibitors. actives 0.041% (n = 370,000). AID 485294; also: nearly all actives have a fitted effect of over 25% in size
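20 mM phosphate pH 7.0 + 0.01% (detergent screen) or 0.0001% Triton X-100; 5.3 nM AmpC reagent; cpd preinc 15 min RT; nitrocefin (800 uM stock) to start; A480 q20 s × 4 min; Activity was normalised to no-enzyme and no-compound control wells.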
NS1 inh: blocks influenza NS1 protein function | Potency, µM (titrated, usually from 46.1 µM) | actives 0.4% (n = 270,000); calls by dose curve; also: actives are rising curves; nearly all actives have a fitted effect of over 50% in size
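In this qHTS, NS1 from influenza A is expressed in budding yeast, where it slows growth. Cells are switched from glucose to 2% galactose medium (pH 6.0, -URA), treated with compound, and growth recovery is read at OD600.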
SARS PLP yeast: SARS-CoV PLP inhibition in yeast. S. cerevisiae expressing SARS-CoV PLpro, growth rescue. Potency, µM (series often up to 32.9 µM), usual class: activators. actives 0.19% (n = 330,000). AID 485353; calls by dose curve; also: nearly all actives have a fitted effect of over 55% in size
Giardia FBPA inh-1: Giardia lamblia aldolase inhibition | Potency, µM (top dose mostly 59.6 µM), usual class: inhibitors | A8B2U2 | purified Giardia FBPA | actives 0.71% (n = 290,000); also: nearly all actives have a fitted effect of over 55% in size
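Giardia FBPA (40 nM reagent) was preincubated 10 min at RT with compound (up to 57.5 uM final), then substrate plus GAPDH/TPI/NAD/arsenate coupling system with diaphorase/resazurin was added; resorufin fluorescence (525/598 nm) was read after 20 min.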
Giardia growth: blocks growth of Giardia lamblia trophozoites. Potency, µM (top dose mostly 57.5 µM), usual class: inhibitors. shares compounds with Giardia FBPA inh-1. actives 5% (n = 1,500). AID 2785. Giardia lamblia trophozoite growth inhibition;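 also: trophozoites exposed to compound for 48 h at 37 °C; nearly all actives have a fitted effect of over 70% in size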
Mammalian tox: mammalian cytotoxicity of Giardia aldolase inhibitor hits | shares compounds with Giardia FBPA inh-1 | mammalian cell viability counter-screen, qHTS | Potency, µM (top dose mostly 57.5 µM), usual class: inhibitors | actives 4% (n = 1,500);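 also: Chinese hamster ovary cells used as mammalian cytotoxicity surrogate; viability measured as cellular ATP by luminescence; compound exposure lasted 48 h before reading; nearly all actives have a fitted effect of over 60% in size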
Giardia FBPA inh-2: confirmation of Giardia fructose-bisphosphate aldolase inhibitors; Potency, µM (doses to about 57.5 µM), hits mostly inhibitors; actives 5% (n = 1,500); shares compounds with Giardia FBPA inh-1; purified Giardia aldolase enzyme activity, qHTS; also: nearly all actives have a fitted effect of over 45% in size
Rabbit aldolase: selectivity test for Giardia aldolase inhibitors: rabbit aldolase. shares compounds with Giardia FBPA inh-1. Rabbit muscle FBPA enzyme inhibition, selectivity counter-screen. Potency, µM (series often up to 57.5 µM), hits mostly inhibitors. actives 4% (n = 1,500); also: nearly all actives have a fitted effect of over 60% in size
Target sequence (P00883 whole entry, looked up): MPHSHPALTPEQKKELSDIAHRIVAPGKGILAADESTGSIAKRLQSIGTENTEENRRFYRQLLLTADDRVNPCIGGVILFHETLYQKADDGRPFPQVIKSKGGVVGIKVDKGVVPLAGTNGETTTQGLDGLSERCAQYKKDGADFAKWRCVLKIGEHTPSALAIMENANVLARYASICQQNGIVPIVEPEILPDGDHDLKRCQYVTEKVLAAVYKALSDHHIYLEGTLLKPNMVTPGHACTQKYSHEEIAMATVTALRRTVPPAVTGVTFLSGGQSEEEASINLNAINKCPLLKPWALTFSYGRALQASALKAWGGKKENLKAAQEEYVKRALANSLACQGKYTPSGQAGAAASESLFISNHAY
GAPDH counter: GAPDH inhibition flagged for Giardia aldolase hits. shares compounds with Giardia FBPA inh-1. GAPDH coupling enzyme counterscreen, biochemical, qHTS. Potency, µM (highest dose often 57.5 µM), usual class: inhibitors. actives 6% (n = 1,500); also: nearly all actives have a fitted effect of over 55% in size
Of the large screens only hits and unclear results are named; the others gave an inactive call (follow-up assays come after a bar, where shown); [ ] = another dose, or the depositor's remark. Unless noted, calls follow the shape of the dose curve; as a rule, active = well fitted curve in the direction sought with a large enough effect; inconclusive = small, poorly fitted or top-dose-only effect, or another doubt; inactive = no such curve, though single readings can be large; an effect the other way counts as inactive or inconclusive.

N#Cc1ccccc1S(=O)(=O)N1CCN(CC(O)COc2ccccc2F)CC1 (stereo not given)	Giardia FBPA inh-1 16µM | Giardia growth inconclusive | Mammalian tox inactive | Giardia FBPA inh-2 inactive | Rabbit aldolase inactive | GAPDH counter inactive
Cc1ccc(NS(=O)(=O)c2cc(NC(=O)c3ccc4c(c3)NC(=O)CS4)ccc2C)c(C)c1	AmpC inh no detg inconclusive, Giardia FBPA inh-1 16µM | Giardia growth inactive | Mammalian tox inactive | Giardia FBPA inh-2 inactive | Rabbit aldolase inactive | GAPDH counter inactive
CC(C)OC(=O)CC1C(=O)NCCN1C(=S)NC(=O)c1cccs1 (stereo not given)	Giardia FBPA inh-1 5.6µM | Giardia growth inactive | Mammalian tox inactive | Giardia FBPA inh-2 inactive | Rabbit aldolase inactive | GAPDH counter inactive
COc1cc(/C=N/NC2=NS(=O)(=O)c3ccccc32)ccc1OC(C)=O	Giardia FBPA inh-1 11µM | Giardia growth inactive | Mammalian tox inactive | Giardia FBPA inh-2 inactive | Rabbit aldolase inactive | GAPDH counter inactive
COc1ccc(-c2cc(=O)[nH]c(=S)[nH]2)cc1	Giardia FBPA inh-1 16µM | Giardia growth inconclusive | Mammalian tox inactive | Giardia FBPA inh-2 inactive | Rabbit aldolase inactive | GAPDH counter inactive
COc1ccc(-c2cc(=O)c3cc(OC)ccc3[nH]2)cc1	AmpC inh detg inconclusive
COc1ccc2cc3cc(C(=O)NCCN4CCc5ccccc5C4)oc3nc2c1	Giardia FBPA inh-1 18µM | Giardia growth inactive | Mammalian tox inactive | Giardia FBPA inh-2 inactive | Rabbit aldolase inactive | GAPDH counter inactive
C/C(=N\NC(=O)c1cc(Br)ccc1O)c1ccccn1	AmpC inh no detg inconclusive, AmpC inh detg inconclusive
COc1ccc(C(=O)NNC2=NS(=O)(=O)c3ccccc32)cc1OC	none
Cc1ccc(S(=O)(=O)N2CCN(CCNC(=O)C(=O)NCc3ccccc3)CC2)cc1	none
O=[N+]([O-])c1ccccc1S(=O)(=O)N1CCN(Cc2ccsc2)CC1	Giardia FBPA inh-1 20µM | Giardia growth inactive | Mammalian tox inactive | Giardia FBPA inh-2 inactive | Rabbit aldolase inactive | GAPDH counter inactive
Cc1nnc(SCC(=O)N2CC(=O)Nc3ccccc32)s1	none (no result: NS1 inh)
O=C(O)c1ccc(S(=O)(=O)/N=C2\C=C(Nc3ccccc3F)C(=O)c3ccccc32)cc1	Giardia FBPA inh-1 inconclusive
CCCCC(=O)Nc1cccc(-c2nc3ncccc3o2)c1C	none
CCN(CC(=O)NCc1ccccc1Cl)CC(=O)Nc1c(F)cccc1F	Giardia FBPA inh-1 18µM | Giardia growth inactive | Mammalian tox inactive | Giardia FBPA inh-2 inactive | Rabbit aldolase inactive | GAPDH counter inactive
Cc1ccc(NC(=O)c2sc(=S)n(-c3cc(C)ccc3F)c2N)cc1	AmpC inh detg inconclusive, Giardia FBPA inh-1 18µM (no result: NS1 inh) | Giardia growth inactive | Mammalian tox inactive | Giardia FBPA inh-2 inactive | Rabbit aldolase inconclusive | GAPDH counter inactive
O=[N+]([O-])c1ccccc1/C=N/n1c(C(F)(F)F)n[nH]c1=S	Giardia FBPA inh-1 18µM (no result: NS1 inh) | Giardia growth inactive[10.4 µM] | Mammalian tox inactive | Giardia FBPA inh-2 inconclusive | Rabbit aldolase inconclusive | GAPDH counter inconclusive
C/C(CC(=O)Nc1ccc(Cl)cc1C(F)(F)F)=N\NC(N)=S	Giardia FBPA inh-1 20µM | Giardia growth inactive[10.4 µM] | Mammalian tox inactive | Giardia FBPA inh-2 inactive | Rabbit aldolase inactive | GAPDH counter inactive

Bioassay records deposited in PubChem BioAssay by National Center for Advancing Translational Sciences (NCATS).
